Assay outcomes as filed in PubChem.
MITF primary – MITF inhibitors, primary screen, biochemical, AlphaScreen, human; Microphthalmia-associated transcription factor (Homo sapiens), O75030; inhibition, % at 2.6 µM; AlphaScreen MITF homodimerization, bead proximity signal; 650,000 compounds, 0.91% hits; AID 1259374, 2018; in the data active = inhibition above about 50%
GPR151 activ – activators of human GPR151, primary screen, cell-based, PathHunter beta-arrestin, luminescence | G-protein coupled receptor 151 (Homo sapiens), Q8TDV0 | PathHunter beta-arrestin GPR151 cells | activation, % at 11.2 µM | 650,000 compounds, 1% hits | AID 1508602, 2020; in the data active = activation above about 4.9%
Target sequence (Q8TDV0 whole entry, looked up): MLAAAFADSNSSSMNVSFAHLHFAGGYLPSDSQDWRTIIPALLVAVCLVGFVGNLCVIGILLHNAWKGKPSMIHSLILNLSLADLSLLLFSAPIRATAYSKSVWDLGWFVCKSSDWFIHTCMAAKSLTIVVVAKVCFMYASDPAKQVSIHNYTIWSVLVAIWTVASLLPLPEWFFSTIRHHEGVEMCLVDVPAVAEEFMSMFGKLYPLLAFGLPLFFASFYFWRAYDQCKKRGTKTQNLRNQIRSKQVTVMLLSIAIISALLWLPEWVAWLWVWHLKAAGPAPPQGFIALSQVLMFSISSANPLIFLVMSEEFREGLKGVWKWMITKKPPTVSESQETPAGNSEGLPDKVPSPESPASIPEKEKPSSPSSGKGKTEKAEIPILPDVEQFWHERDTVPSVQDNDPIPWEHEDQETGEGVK
TEAD-YAP block – TEAD-YAP interaction inhibition, primary screen, TEAD-YAP interaction inhibitor project, luminescence, HEK-TIYL cells. AID 1259422, 2018. 640,000 compounds, 1.4% hits. TEAD-Gal4/YAP UAS-luciferase luminescence. inhibition, % at 9.12 µM; in the data active = inhibition above about 32%
FBW7 activator – FBW7 E3 ligase activators, primary screen, biochemical, AlphaScreen, human | normalized activity (activation), % at 26.1 µM | F-box/WD repeat-containing protein 7 (Homo sapiens), Q969H0 | AlphaScreen FBW7–phospho-cyclin E peptide binding, activator screen | 650,000 compounds, 0.13% hits; in the data active = normalized activity above about 1.9%;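 note: purified mutant Fbw7 with reduced substrate affinity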
GPR151 conf act – GPR151 activators, triplicate retest, confirmation, cell-based, PathHunter beta-arrestin, luminescence; shares compounds with GPR151 activ; GPR151 PathHunter beta-arrestin cells, 90 min; % of EA-reagent control over plate median; activation, % at 11.2 µM; 6,700 tested, under 10 active;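 active = mean percent activation across replicates above the confirmation screen cutoff of 4.91%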
GPR119 ag – GPR119 activators in beta-arrestin cells, counter-screen for GPR151 activator project, cell-based, PathHunter beta-arrestin, luminescence, triplicate; shares compounds with GPR151 activ; activation, % at 11.2 µM; 90 min; 0 = compound-well median, 100 = enzyme-acceptor control; 6,700 compounds, 0.3% hits;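 active = mean percent activation in the counterscreen above 29.09%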;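 note: counterscreen on off-target GPR119 to flag nonselective hits from the GPR151 activator screen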
Numbers stand for hits; – = inactive; · = not tested or not shown; ! = not confirmed by another sample. In the library only some 3.5% were active in any assay of this set; here they are far more common.

SMILES	MITF primary	GPR151 activ	TEAD-YAP block	FBW7 activator	GPR151 conf act	GPR119 ag
CCOC(=O)c1ccc(-n2c(C)nc(=O)c(-c3ccccc3)c2C)cc1	–	7.8	–	–	–	–
Cn1c2c(c(=O)n(C)c1=O)C(c1cccc(F)c1)C1=C(CC(C)(C)CC1=O)N2 (stereo not given)	–	18	–	–	–	–
Cc1ccccc1NCC(O)Cn1c2ccc(Cl)cc2c2cc(Cl)ccc21 (stereo not given)	–	–	–	–	·	·
Cc1ccnc(-n2cccc2CN2CCc3c(nc(N4CCCC4)[nH]c3=O)C2)c1	–	5.0	–	–	–	–
O=C1NC2(CCCCCC2)Cc2ccccc21	–	7.9	–	–	–	–
CCOC(=O)COc1ccc2ccccc2c1/C=C/[N+](=O)[O-]	–	–	–	–	·	·
S=C(NCc1ccccn1)Nc1cccc(Cl)c1	–	10.0	–	–	–	–
O=C(NCc1ccc2c(c1)OCO2)c1ccc(C(=O)c2ccccc2)cc1	–	–	–	–	·	·
COc1ccc2cc(CN(CCCO)C(=O)c3ccc(C)cc3)c(=O)[nH]c2c1	–	5.5	–	–	–	–
CCOc1ccc(CC(=O)Nc2ccc(I)cc2)cc1OCC	–	6.0	–	–	–	–
COc1ccc(Cl)cc1N1CC(C(=O)Nc2c(C)cccc2C)CC1=O (stereo not given)	–	8.3	–	–	–	–
CCCCN(C)c1ncnc2scc(-c3ccccc3)c12	–	–	–	–	·	·
CNS(=O)(=O)c1cc(O)c2c(S(=O)(=O)O)cc(S(=O)(=O)NC)cc2c1	–	–	–	–	·	·
COc1cc(OC)c(NC(=O)Nc2noc3c2COc2ccccc2-3)cc1Cl	–	5.2	–	–	–	–
COc1ccc(NC(=O)C(=O)NCCN2CCN(C(=O)c3c(F)cccc3F)CC2)cc1	–	5.8	–	–	–	–
Cc1ccc(-c2noc(C3CCCN(S(=O)(=O)c4ccc5ccccc5c4)C3)n2)o1 (stereo not given)	–	–	–	–	·	·
O=[N+]([O-])c1ccc(Oc2ccc(S(=O)(=O)Nc3ccccc3)cc2)cc1	–	–	–	–	·	·
C#CCn1c(=NC(=O)c2cc(OC)c(OC)c(OC)c2)sc2cc(OCC)ccc21	–	–	–	–	·	·
Cc1noc(/C=C/c2cccs2)c1S(=O)(=O)N1CCCC(C(=O)N2CCCCC2)C1 (stereo not given)	–	5.0	–	–	–	–
CC(=O)Nc1sc(N/N=C/c2cccc(Cl)c2)nc1-c1cccs1	–	7.5	–	–	–	–
COC(=O)c1cccc(C(=O)Oc2ccc(Br)cc2)n1	–	–	–	–	·	·
COC(=O)c1ccc(OCC(O)CN2CCN(c3ccccc3OC)CC2)cc1 (stereo not given)	–	10.7	–	–	–	–
CCOc1ccc(CN2CCN(Cc3cnc(N(C)C)s3)CC2CCO)cc1 (stereo not given)	–	5.7	–	–	–	–
O=C(N/N=C/c1ccccc1Br)c1cccc2cc[nH]c12	–	–	–	–	·	·
COc1ccc(C2(C(F)(F)F)Cc3nc4ccccc4n3C(=O)N2)cc1 (stereo not given)	–	–	–	–	·	·
SMILES	MITF primary	GPR151 activ	TEAD-YAP block	FBW7 activator	GPR151 conf act	GPR119 ag
COCCOC(=O)C1=C(C)NC2=C(C(=O)CC(C)(C)C2)C1c1cccc2ccccc12 (stereo not given)	–	–	–	–	·	·
COc1ccc(Cl)cc1NC(=O)c1sc2nc(C)nc(N3CCCCC3)c2c1C	–	–	–	–	·	·
COC(=O)c1c(NC(=O)c2cc(-c3ccc(CC(C)C)cc3)nc3ccccc23)sc(C)c1-c1ccccc1	–	5.1	–	–	–	–
O=C(CN(c1cccc(Cl)c1)S(=O)(=O)c1ccc(Cl)cc1)N1CCOCC1	–	9.1	–	–	–	–
C=CCc1cccc(/C=N/NC(=O)c2ccccc2OC)c1O	–	–	–	–	·	·
CCOC(=O)CN1C(=O)SC(Nc2ccccc2)C1=O (stereo not given)	–	7.8	–	–	–	–
COc1cc(NS(=O)(=O)c2cc(C(=O)O)ccc2OC)cc(OC)c1	–	9.2	–	–	–	–
Cc1ccc(-c2csc3nnc(SCC(=O)NC(N)=O)n23)cc1	–	6.3	–	–	–	–
CCOC(CCn1c(SC(CC)C(=O)NCc2cccnc2)nc2ccccc2c1=O)OCC (stereo not given)	–	7.0	–	–	–	–
COc1cccc(/C=N/NC(=O)COc2ccccc2)c1O	–	–	–	–	·	·
O=c1c2ccccc2ncn1Cc1c(F)cccc1F	–	4.9	–	–	–	–
CCC(C)NC(=O)c1ccc(C)cc1C (stereo not given)	–	–	–	–	·	·
O=C(CNS(=O)(=O)c1ccccc1)Nc1cccc(F)c1	–	6.0	–	–	–	–
Cc1cc(C)cc(NC(=O)NC2CCNCC2)c1	–	8.2	–	–	–	–
Nn1c(SCc2cc(=O)n3c(n2)sc2ccccc23)nnc1C1CC1	–	–	–	–	·	·
CN1C(=O)NC(c2ccccc2Cl)C2=C1CC(C)(C)CC2=O (stereo not given)	–	5.7	–	–	–	–
N#Cc1c(-c2cccc([N+](=O)[O-])c2)c(C#N)c(=O)n(N)c1N	–	–	–	–	·	·
CCNC(=O)CNS(=O)(=O)c1ccc(C)cc1	–	7.9	–	–	–	–
O=S(=O)(NC1CC1)c1ccc2c(c1)OCCO2	–	–	–	–	·	·
O=C(c1csc(-c2cc3ccccc3[nH]2)n1)N1CCOCC1	–	–	–	–	·	·
CCOC(=O)C1=C(CC)NC2=C(C(=O)CCC2)C1c1ccc(OC)cc1OC (stereo not given)	–	–	–	–	·	·
Cc1ccc(C(=O)Nc2cc3cc(Br)ccc3oc2=O)cc1C	–	–	–	–	·	·
O=C(N/N=C/c1ccc(O)cc1O)c1ccc(NC(=O)c2ccccc2Cl)cc1	–	–	–	–	·	·
CCOC(=O)C(C)NC(=O)CCc1nnc2ccc(N3CCC(C)CC3)nn12 (stereo not given)	–	5.4	–	–	–	–
COc1ccc(CN2CCN(S(=O)(=O)c3ccc(Cl)cc3)CC2)cc1OC	–	–	–	–	·	·
O=C(O)Cc1ccc(NC(=O)c2ccccc2-c2ccccc2C(=O)O)cc1	–	6.6	–	–	–	–
COc1cccc(-c2nnc3n2N=C(c2cccc([N+](=O)[O-])c2)CS3)c1	–	13	–	–	–	–
CC(N)(Cc1ccc(O)cc1)C(=O)O (stereo not given)	–	5.2!	–	–	–	–
COc1cc2cc(C#N)c(SCC(=O)Nc3ccc4c(c3)OCO4)nc2cc1OC	–	–	–	–	·	·
COc1cccc(-c2noc(CCC(=O)NC(C)C)n2)c1	–	5.6	–	–	–	–
